TDP1 cell CPT: qHTS for Inhibitors of human tyrosyl-DNA phosphodiesterase 1 (TDP1): qHTS in cells in presence of CPT; chicken DT40 Tdp1-/-;hTDP1 cells + 20 nM CPT, ATP luminescence, 48 h; actives 12% (n = 420,000); Potency, µM (highest dose often 46.2 µM), for inactives: at the highest dose activity change, negative = growth inhibition, hits mostly inhibitors; note: % is set by controls: 0 for no effect and ±100 for the full control effect; nearly all actives have a fitted effect of over 55% in size
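Chicken DT40 Tdp1-/- cells stably complemented with human TDP1 were seeded at 400 cells/well in medium containing 20 nM camptothecin, exposed to pin-transferred compounds, and grown at 37 °C for at least 48 hr. Viability was read as ATP luminescence.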
ClpP mod: qHTS Assay for Activators of ClpP; ATP-dependent Clp protease proteolytic subunit (Bacillus subtilis (strain 168)), P80244; Potency, µM (highest dose often 57.5 µM), without a hit: at the highest dose activity change, negative = active; purified B. subtilis ClpP, FRET peptide cleavage, 20 min; actives 1.9% (n = 340,000); active = well fitted falling curve with a large enough effect; inconclusive = small, poorly fitted or top-dose-only effect; inactive = no such curve, though single readings can be large or run the other way; note: the source files actives as falling curves though it sought activators and does not explain the sign; nearly all actives have a fitted effect of over 65% in size
Target sequence (P80244 whole entry, looked up): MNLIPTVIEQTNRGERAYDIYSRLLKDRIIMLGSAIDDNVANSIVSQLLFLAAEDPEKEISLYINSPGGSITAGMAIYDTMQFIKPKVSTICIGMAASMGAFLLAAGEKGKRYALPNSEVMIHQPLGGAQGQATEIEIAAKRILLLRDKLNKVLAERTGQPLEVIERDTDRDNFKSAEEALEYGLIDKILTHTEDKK
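Buffer: 100 mM Tris/HCl pH8, 100 mM KCl, 0.05% low protease BSA, 2.5% glycerol, 0.01% Tween-20. ClpP 10 microg/mL final; 20 min RT; delta FRET normalized to ADEP and DMSO controls.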
DT40 TDP1 no CPT: qHTS for Inhibitors of human tyrosyl-DNA phosphodiesterase 1 (TDP1): qHTS in cells in absence of CPT; actives 15% (n = 420,000); DT40 Tdp1-/- hTDP1 cells, no CPT, ATP luminescence, 48 h; Potency, µM (series often up to 46.2 µM), without a hit: top-dose activity change, negative = growth inhibition, most hits filed as inhibitors; AID 686978, 2013; note: % is set by controls: 0 for no effect and ±100 for the full control effect; nearly all actives have a fitted effect of over 55% in size
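Camptothecin absent (DMSO only). Human TDP1-complemented DT40 knockout cells, 400 cells/well, 37 °C for minimum 48 hr; ATP measured via CellTiter-Glo, 30 min dark incubation, luminescence.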
TDP1 inh: qHTS Assay for Inhibitors of Tyrosyl-DNA Phosphodiesterase (TDP1); actives 0.28% (n = 350,000); recombinant TDP1, AlphaScreen DNA substrate cleavage; Potency, µM (top dose mostly 130 µM), inactives show at the top dose activity change, negative = inhibition, most hits filed as inhibitors; AID 485290, 2010; note: % is set by controls: 0 for no effect and ±100 for the full control effect; nearly all actives have a fitted effect of over 40% in size
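Enzyme-compound mixtures sat 15 min at room temperature, followed by a 5 min reaction with 15 nM final substrate and 10 min with AlphaScreen beads. Recombinant human Tdp1 was used at 1 nM final.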
Active calls of the source: *; ? = inconclusive; / = no result given; [ ] = dose if it differs, or a comment. A selection: hits, their analogues and other compounds. The true share with any hit is near 17%. Unless noted, calls come from the whole dose curve; as a rule, active = well fitted curve in the direction sought with a large enough effect; inconclusive = small, poorly fitted or top-dose-only effect, or another doubt; inactive = no such curve, though single readings can be large; an effect the other way counts as inactive or inconclusive. Potency is the fitted concentration of half-maximal effect.

SMILES | TDP1 cell CPT | ClpP mod | DT40 TDP1 no CPT | TDP1 inh
CC(=O)Nc1cc(C(=O)NCc2ccc(C)cc2)ccc1Sc1ccc(C)cc1 | 16µM* | -1% | 23µM* | 5%
Cc1ccccc1OCC(=O)Nc1cccc(N(C)S(C)(=O)=O)c1 | -22% | 2% | -29% | 3%
Cn1c2ccccc2c2c(C(=O)N3CCN(c4cccc(C(F)(F)F)c4)CC3)cn(C3CCCCC3)c(=O)c21 | ? | ? | 16µM* | 0%[12.3 µM]
CCN(CC(=O)Nc1ccccc1C(F)(F)F)C(=O)CCc1nc2sc3c(c2c(=O)[nH]1)CCCC3 | ? | 16µM* | 16µM* | /
CCCCn1nnnc1C(CC)N1CCN(C/C=C/c2ccccc2)CC1 (centres undefined) | ? | -4% | ? | /
CC(=O)NCCc1ccc(C(=O)COC(=O)c2cccs2)cc1 | 3% | 0% | -4% | /
COc1ccc(C2=C(N3CCN(c4cc(Cl)ccc4C)CC3)c3ccccc3C2=O)cc1 | 21µM* | -1% | ? | 5%
CC(=O)c1cccc(NC(=O)C2=CC(c3ccc(F)cc3)=NS(=O)(=O)N2C)c1 | ? | -1% | ? | 6%
Cc1nn(Cc2ccccc2Cl)c(Cl)c1/C=C/C(=O)OCC(=O)NC1CCS(=O)(=O)C1 (centres undefined) | 21% | / | -26% | 0%
O=C(Nc1cccc(/C=C/c2nc3ccccc3c(=O)[nH]2)c1)c1ccccc1Cl | 16µM* | 3% | 15µM* | 5%
O=C(NCc1ccon1)c1ccc(-c2csc3ccccc23)nc1N1CCC(N2CCCC(CO)C2)CC1 (centres undefined) | 13%[9.04 µM] | / | -10% | /
CCOc1ccc(N(CC(=O)N2CCN(c3ccc(F)cc3)CC2)S(=O)(=O)c2c(C)noc2C)cc1 | 26µM* | 1% | ? | 6%
CCc1cccc(CC)c1N(COC)C(=O)Cn1c(CC)nc2ccccc21 | -18% | 1% | ? | /
Cc1c([N+](=O)[O-])cnc(Sc2ccccc2)c1[N+](=O)[O-] | ? | -3% | 9.2µM* | /
O=C(CNC(=S)N(Cc1ccccc1)Cc1ccccc1F)NCCc1ccc(Cl)cc1 | 23µM* | / | ? | 6%
Cc1ccc(-n2nc(C(=O)N3CCN(c4cc(C)ccc4C)CC3)c3c4ccccc4n(C)c3c2=O)cc1 | -15% | 1% | -1% | 2%
O=C(/C=C/c1cccc(O)c1)c1ccc(N2CCOCC2)cc1 | ? | -1% | 15µM* | 10%
CCOCCCN1CC(=O)N2[C@@H](Cc3c([nH]c4ccccc34)C2(C)C)C1=O | ? | -2% | ? | /
CC(C)(C)c1ccc(C(=O)C[n+]2ccccc2Cl)cc1 | -23% | -18% | ? | /
COC(=O)C(C)NC(=O)c1ccc(C(C)(C)C)cc1 (centres undefined) | 11% | 4% | 9% | 3%
CC1(C)CC(=O)N(c2ccc(Cl)cc2Cl)C(=O)C1 | 0% | -2% | -14% | /
C[C@@H]1CN([C@H](C)CO)C(=O)CCCn2nncc2CO[C@@H]1CN(C)C(=O)Nc1cccc2ccccc12 | 5% | ? | -29% | /
COc1ccc(C2=NN(C(=O)CSc3nc4ccccc4s3)C(c3ccc(F)cc3)C2)cc1 (centres undefined) | 21µM* | -17% | ? | 3%
COc1ccc(NC(=O)CCn2nc(C)cc2C)cc1 | 9% | 0% | 1% | 6%
COc1ccccc1/C=C1\CCCC2=C1Nc1nnnn1C2c1ccccc1OC (centres undefined) | 12µM* | -18% | 12µM* | -3%
SMILES | TDP1 cell CPT | ClpP mod | DT40 TDP1 no CPT | TDP1 inh
Cc1ccc2oc(-c3ccc(C)c(NC(=O)/C=C/c4ccco4)c3)nc2c1 | -19% | -9% | -24% | -7%
O=C(N/N=C/c1cccc(O)c1)c1ccccc1O | 2% | 1% | 1% | /
O=C(NCCCN1CCN(c2ccccc2F)CC1)c1ccc2nc(Cc3ccccc3)oc2c1 | ? | -2% | 26µM* | 7%
CC(C)CC(=O)n1sc(NC(=O)c2ccccc2)nc1=O | 15µM* | 1% | 21µM* | 5%
CC(C)(C)c1ccccc1Nc1nc(C#N)nc(NC2CCCC2)n1 | / | / | / | -6%
COc1cccc2cc(C(=O)C3=C(O)C(=O)N(Cc4ccco4)C3c3cccnc3)oc12 (centres undefined) | ? | -1% | 23µM* | 0%
COc1ccccc1N1CCN(C(=O)C(C)N(c2ccc(C)c(C)c2)S(C)(=O)=O)CC1 (centres undefined) | 15µM* | -2% | ? | 7%
CC(Sc1nc2ccccc2c(=O)n1C)C(=O)N(C)C1CCCCC1 (centres undefined) | 10µM* | -3% | 7.3µM* | 0%
Cc1nnc(NC(=O)c2ccc(S(=O)(=O)N3CC(C)CC(C)C3)cc2)o1 (centres undefined) | ? | / | 16µM* | -5%
COc1ccccc1CNC(=O)C1CCCN(c2nc3ccccc3n3cccc23)C1 (centres undefined) | ? | 13µM* | 13µM* | -8%
O=C1NC(CCO)C(=O)NC1CCO (centres undefined) | 22% | / | -4% | /
CNCc1ccccc1OCc1ccc(F)cc1 | ? | / | ? | 0%
COc1cc(CCC(=O)Nc2cccc(C(F)(F)F)c2)cc(OC)c1OC | ? | -48% | 13µM* | -8%
CC(=O)Nc1cccc(NC(=O)CN2C(=O)CCSc3ccccc32)c1 | / | 0% | / | -2%
Clc1cccc(CNc2cc(-c3ccccc3)nc3nncn23)c1 | 15µM* | ? | 15µM* | 5%
Cc1ccc(-c2nnc(Nc3ccc(C(N)=O)cc3)c3ccccc23)cc1S(=O)(=O)NCC1CCCO1 (centres undefined) | ? | 1% | ? | 4%
CCN1CCC(C(=O)NC(c2ccc(F)cc2)c2ncccc2C)CC1 (centres undefined) | -30% | -4% | -7% | /
Nc1ccc(NC(=O)CCN2CCOCC2)cc1 | -2% | -2% | -14% | 6%
COc1ccc(C2(C)CC(C)(C)Nc3ccccc32)cc1 (centres undefined) | -15% | / | ? | /
O=C1C[C@H](c2ccccc2)Oc2cc(O)cc(O)c21 | 14% | / | -20% | 4%
CCOC(=O)c1cnc(SC)nc1Oc1cccc(NC(=O)c2cccc(Cl)c2Cl)c1 | ? | -2% | ? | -4%
COc1ccc(CC(N)c2csc(Nc3cc(NCc4ccco4)ncn3)n2)cc1 (centres undefined) | ? | 2% | 13µM* | /
Cc1cc(C(=O)N2CCc3ccccc3C2)no1 | 15% | -1% | -1% | 5%
CN(C)S(=O)(=O)n1cc(/C=C(\NC(=O)c2ccccc2Cl)C(=O)N2CCCC2)c2ccccc21 | -27% | -5% | 7% | 0%
COc1ccc(NC(=O)C2CC2(Cl)Cl)cc1S(=O)(=O)N1CCCCC1 (centres undefined) | ? | 0% | ? | /
COc1ccc(OC)c(CNC(=O)c2cc3ccc4cccnc4c3[nH]2)c1 | ? | -1% | 26µM* | 7%
Cc1cccc(C(=O)N=c2sccn2C)c1[N+](=O)[O-] | ? | 0% | -27% | 4%
COc1cccc(NC(=O)C(OC(=O)/C=C/c2ccc3c(c2)OCO3)c2ccccc2)c1 (centres undefined) | -2% | 32µM* | -2% | 4%
